# Experimental data reported in paper PMC12136788.
# Whole data set: some 24,000 sequences, median “enrichment r” near 0.99, cut for the highest 2% near 3.7. Shown is part of a subset that was picked to be rich in the highest values.
# T1: UNK ZnF1-3 (human, UniProt Q9C0B0 31-174)
# T1 sequence: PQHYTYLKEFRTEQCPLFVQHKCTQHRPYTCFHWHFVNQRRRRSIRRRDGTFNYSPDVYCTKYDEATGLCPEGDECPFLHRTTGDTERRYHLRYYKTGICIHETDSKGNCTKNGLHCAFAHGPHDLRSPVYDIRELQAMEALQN
# B1: chr17:47010600:47010601:-_ENSG00000159210_ENST00000290330|hu_hu|FALSE|FALSE (ssRNA)
# RNA: GGGAGUUCUACAGUCCGACGAUCACUGACAGUCACGUAGCCAUUCUCUGCCAGCUGCAGCACCACGGUGUGAUCCAUAUUGAGCUCAGCUGGAACAGACUGAAUGAGGUAAGUGCCGCCCACAGGGAUGAUGCCGAAGCCAGUCAACAGAGGAUUGAGCAUCA
# B2: chr2:217001844:217001845:+_ENSG00000079246_ENST00000392132|hu_hu|FALSE|FALSE (ssRNA)
# RNA: GGGAGUUCUACAGUCCGACGAUCGCCGACUUGAGGAUUAGCUCUUUUGUCAUAAGCAUAUCGAACUAUGGCCACCAUGUCUAAGUCAUCCAAAGCAUGAAUCAGGGAGGAAAGUGCAACUGCAGCUGCCUCAUCAUCUCUUGCCAACAGAGGAUUGAGCAUCA
# B3: chr21:40768814:40768815:+_ENSG00000182093_ENST00000333781|hu_mus|motif|central (ssRNA)
# RNA: GGGAGUUCUACAGUCCGACGAUCCUGGCCUUCCCCUCAGCUGAAAGGGUGGAGAACGAUAGCCACAACUUUGUUACAGACGGAAAUCCAACAGGUGAUUCCAAUUCCACCUGCUACUCGAGUAGGAAAGGCUACCAGGCGGUCCAACAGAGGAUUGAGCAUCA
# B4: 96412582_96412966_892_CDS_ENSG00000111144_ENST00000228740|human|control|control (ssRNA)
# RNA: GGGAGUUCUACAGUCCGACGAUCGCCACCAUAAGGGAAGGAUGGUGGCAGGACCAAUAGGUCAUACUGUCCCCAUACAUACGGUCCUCCCAGAUCUUCUGCUAUUUUAAGCAUAGAUUCAGUCUCAGAAAACUCAUAAGCAGACAACAGAGGAUUGAGCAUCA
# B5: 32585910_32588873_1288_CDS_ENSMUSG00000024381_ENSMUST00000025239|mouse|control|control (ssRNA)
# RNA: GGGAGUUCUACAGUCCGACGAUCUGAGAAAGGCCCAGGGGCCUCAAACUGGGAGGGGGUGGUCACGCUGAUCUCAGGGACAAAUGCGUCAUCAAAAAGGCUGAGAAUCUGCUCCUGCUUCAUCUCCUUGGAUGGGGUGUGUUUCAACAGAGGAUUGAGCAUCA
# B6: chrX:117107323:117107324:-_ENSG00000003096_ENST00000371878|hu_mus|motif|central (ssRNA)
# RNA: GGGAGUUCUACAGUCCGACGAUCUUUGAGCUGCAACAGUACAAAUGGGAUAUAAACCUCAGCAUAGCCUUAGGCCACAGCGGAUAGAGAUCAGUGACUAAAUUCAGCAGCCCGCUUUCCUCCUGUGAAAGCUCUGGCCACACACAACAGAGGAUUGAGCAUCA
# Target: T1, UNK ZnF1-3
# Assay: nsRBNS (natural sequence RNA bind-n-seq); RBNS binding buffer (assumed for nsRBNS): 25 mM Tris pH 7.5, 150 mM KCl, 3 mM MgCl2, 0.01% Triton X-100, 500 ug/ml BSA, 20 U/ml SUPERase-In, 4 C; UNK is unkempt and MSI1 is Musashi-1; names of the RNAs are library labels; protein concentration not given here; high values mean tight binding
row,Binder,binding signal
1,B1,0.843 enrichment R
2,B2,1.53 enrichment R
3,B3,1.05 enrichment R
4,B4,0.524 enrichment R
5,B5,1.65 enrichment R
6,B6,1.34 enrichment R
